# Rows were chosen to be rich in hits. Some 9.3% of all compounds tested hit in one or more screens of this group.
# VACV Venus inh: inhibitors of vaccinia virus (Venus reporter). Vaccinia virus Venus reporter expression, fluorescence. Potency, µM (doses to about 36.5 µM), for inactives: at the highest dose activity change, negative = inhibition, hits mostly inhibitors. 330,000 compounds, 0.46% hits. AID 720580; calls by dose curve; tested in A549 cells; also: potency is read from the fitted curve at half-maximal effect; nearly all actives have a fitted effect of over 30% in size
# HCMV antiviral: inhibitors of human cytomegalovirus; HFF cells, HCMV-luciferase reporter, 72 h; stronger effect = lower value; activity change, negative = inhibition, % at 57.5 µM; 410,000 compounds, 4.5% hits; AID 1259415; in the data active = activity change below about -60%; inconclusive = no clear call, values can overlap the other calls; inactive = above about -39%
#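 Screen run at 2 compound doses on HFFs infected with reporter HCMV, MOI 1 PFU/cell. Luciferase activity from cell lysates at 72 h post infection gave inhibition relative to buffer-only and Salinomycin wells.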
# Vaccinia mCherry: inhibitors of vaccinia virus infection (mCherry reporter signal); AID 720579; 310,000 compounds, 0.63% hits; Vaccinia virus mCherry reporter infection, fluorescence; Potency, µM (series often up to 36.5 µM), without a hit: at the top dose activity change, negative = inhibition, hits mostly inhibitors; calls by dose curve; tested in A549 cells; also: potency is read from the fitted curve at half-maximal effect; nearly all actives have a fitted effect of over 35% in size
# FMDV antiviral: foot and mouth disease virus antiviral activity | FMDV antiviral cell-based qHTS | Potency, µM (doses to about 57.9 µM), without a hit: at the highest dose activity change, negative = inhibition, hits mostly inhibitors | 410,000 compounds, 1.2% hits | AID 1159524; calls by dose curve; tested in HEK293T cells; also: read-out not given here; potency is read from the fitted curve at half-maximal effect; nearly all actives have a fitted effect of over 45% in size
# Sm TGR inh: S. mansoni TGR enzyme inhibition. purified TGR, DTNB reduction, TNB absorbance 405 nm. Q962Y6. Potency, µM (highest dose often 114 µM), inactives show at the top dose activity change, negative = inhibition, most hits filed as inhibitors. AID 485364. 360,000 compounds, 3% hits; also: potency is read from the fitted curve at half-maximal effect; nearly all actives have a fitted effect of over 60% in size
#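 Kinetic colorimetric format: TGR-catalysed, NADPH-driven DTNB reduction monitored via TNB absorbance. Enzyme dispensed at 20 nM; compound exposure 15 min at room temperature before reaction start.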
# HCV inhibitor: inhibitors of hepatitis C virus infection; AID 651820; 340,000 compounds, 3.4% hits; Huh7.5.1 HCVcc-Cre infection, luciferase reporter, 44 h; Potency, µM (top dose mostly 41.8 µM), without a hit: top-dose activity change, negative = inhibition, usual class: inhibitors; also: potency is read from the fitted curve at half-maximal effect
#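 Compounds are dispensed onto cells plated 4 h earlier at 1,000 per well, with HCVcc-Cre virus (about 0.5 moi) added next. Following 44 h of culture, luminescent signal is measured for 15 sec after 15 min with substrate at room temperature.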
# Starred values were filed as active, the others as inactive; i = inactive; ? = inconclusive; . = not tested or not shown; [ ] = remark or other dose. Unless noted, calls follow the shape of the dose curve; as a rule, active = well fitted curve in the direction sought with a large enough effect; inconclusive = small, poorly fitted or top-dose-only effect, or another doubt; inactive = no such curve, though single readings can be large; an effect the other way counts as inactive or inconclusive. % is scaled to controls: 0 for no effect and ±100 for the full control effect.
SMILES,VACV Venus inh,HCMV antiviral,Vaccinia mCherry,FMDV antiviral,Sm TGR inh,HCV inhibitor
Cc1ccc(/C=C/C(=O)Nc2ccc(O)c3c(=O)cc(-c4ccccc4Cl)oc23)cc1,-1%,-2,-4%,-17%,3%,?
COc1ccc(S(=O)(=O)Nc2ccc(O)c3ccccc23)cc1,-1%,-104*,-12%,-17%,20µM*,?
c1ccc(-c2nn3c(-c4ccco4)nnc3s2)nc1,-5%,6,.,0%,25µM*,11%
CCCNC(=O)C(Cc1ccc(OC)cc1)NC(=O)c1ccc(C#N)cc1 (configuration not stated),-7%,5,i,2%,-25%,3.2µM*
COc1ccc(C(CNC(=O)CNC(=O)c2cccc(Cl)c2)N2CCCC2)cc1 (configuration not stated),-15%,-39,-24%,-14%,-4%,13%
CCOc1ccc(NCc2cccn2-c2nnc(N3CCC(C(=O)NCc4cccc(OC)c4)CC3)s2)cc1,-27%,-84*,-25%,?,10%,.
CN(c1ccccc1)S(=O)(=O)c1cccc(NC(=O)CN2C(=O)NC3(CCCC3)C2=O)c1,-26%,-1,-10%,-12%,-11%,2.8µM*
COC(=O)[C@]1(C)N[C@H](CN(C)C(=O)Nc2ccc(C)cc2)[C@@H]2C(=O)N(C)C(=O)[C@@H]21,-5%,1,-10%,-3%,.,1µM*
Cc1ccc(S(=O)(=O)c2nc(-c3ccccc3)oc2N2CCC(C(N)=O)CC2)cc1,-11%,70,-17%,16%,14µM*,19%
COc1ccc(NC(=O)CN(c2ccc([N+](=O)[O-])cc2)S(=O)(=O)c2ccccc2)cc1,?,-8,?,-7%,5%,?
Cc1nc2ccccc2c(=O)n1NC(=O)Cc1ccc(Br)cc1,-9%,19,1.8µM*,0%,4%,13%
COc1ccc(CCNc2nc(-c3ccncc3)cs2)cc1OC,-8%,-26,-19%,?,2%,-23%
CC(C)COCc1ccc(O)c2ncccc12,?,?,10µM*,-15%,16µM*,2.8µM*
COc1ccc(C2(O)CCN(CC(=O)Nc3nccs3)CC2)c(OC)c1,-2%,36,-15%,-18%,-25%,?
O=C1C(Nc2ccccc2)=C(N2CCCCC2)C(=O)c2ccccc21,?,-69*,15%[1.46 µM],-3%,8.9µM*,10µM*
Cc1ccc(C)n1-c1ccc(-c2ccnc(N)n2)cc1,-13%,-66*,-26%,?,25µM*,-9%
Cc1ccc(S(=O)(=O)Nc2ccc3c4c(cccc24)CC3)c(C)c1,-29%,-70*,?,31%,.,-15%
Fc1ccc(CNCc2ccccc2Cl)cc1,-3%,?,-11%,12%,1%,11%
CCCCCSc1nc(C)c(CC(=O)O)c(=O)[nH]1,-4%,-5,-8%,5%,2%,-8%
COc1cccc(-n2c(SCC(=O)Nc3cccc(C)c3)nc3c([nH]c4ccccc43)c2=O)c1,-13%,15,-9%,0%,21%,.
CCc1ccc([C@@H]2C[C@H]3[C@@H](CN2S(=O)(=O)c2ccc(C)cc2)C(=O)C[C@@H](c2ccc(Cl)cc2)N3S(=O)(=O)c2ccccc2C)cc1,-11%,-2,i,-19%,.,.
CC(C#N)(NC(=O)CN1CCN(S(=O)(=O)c2ccccc2C#N)CC1)C1CC1 (configuration not stated),-21%,0,-8%,-10%,1%,-19%
O=C(CNc1cccc2ccccc12)N/N=C/c1ccc([N+](=O)[O-])o1,.,-95*,.,0%,?,10µM*
CCOC(=O)C1=CCN(S(=O)(=O)c2ccccc2Cl)C1c1ccc(Cl)cc1 (configuration not stated),.,-28,.,.,.,.
COc1cccc(C2C(C#N)=C(N)Oc3cc(C)n(Cc4ccco4)c(=O)c32)c1 (configuration not stated),-9%,-27,-14%[1.46 µM],12%,?,-9%
SMILES,VACV Venus inh,HCMV antiviral,Vaccinia mCherry,FMDV antiviral,Sm TGR inh,HCV inhibitor
CCN1CCN(S(=O)(=O)c2ccc(Br)s2)CC1,-14%,59,i,-1%,2%,14%
O=C(CC12CC3CC(CC(C3)C1)C2)N/N=C/c1ccc([N+](=O)[O-])o1,28µM*,-10,11µM*,-29%,-16%,?
COc1ccc(C2NC(=O)C(C#N)=C(S)N2c2ccc(C)cc2)cc1OC (configuration not stated),.,-65*,.,14%,2%,6%
CC1CCCCC1NC(=O)COC(=O)c1ccc2c(c1)OCCO2 (configuration not stated),.,15,.,-17%,-12%,-20%
O=C(Nc1ccccc1)C1=C[C@H](C2CCCCC2)C[C@H](OCCCCO)O1,-25%,-76*,-23%,42%,.,3%
CCc1cc(=O)oc2c(C)c(OC(C)C(=O)N3CC[C@@]4(O)CCCC[C@H]4C3)ccc12 (some centres not stated),-2%,21,-3%,0%,1%,0.89µM*
Cc1ccc(Cl)cc1N1CCN(C(=O)c2ccc3nc[nH]c3c2)CC1,-9%,-61*,-20%,-16%,-2%,-2%
Cc1cc(NC(=O)c2ccco2)c(=O)n(Cc2cccc(C(F)(F)F)c2)c1,-12%,-38,-21%,8%,-13%,?
Cn1cccc1CC(=O)N/N=C/C=C/c1ccco1,2%,25,i,42%,11µM*,-5%
CCC(c1nnnn1Cc1ccco1)N1CCC(C(N)=O)CC1 (configuration not stated),-6%,18,-19%,-9%,0%,18%
CN(CC(=O)Nc1ccccc1Cl)C(=O)CCc1nc2ccccc2c(=O)[nH]1,-16%,-6,i,-6%,-2%,11%
Cc1noc(C)c1COC(=O)c1cc2c(C)nn(-c3ccc(F)cc3)c2s1,-7%,23,-10%,-14%,5%,-3%
COC(=O)C1Cc2c([nH]c3ccccc23)C2CCC(=O)N12 (configuration not stated),-7%,-2,i,-6%,.,.
CCN(CC)c1ccc(/C=N/NC(=O)CNC(=O)C2COc3ccccc3O2)c(O)c1 (configuration not stated),?,-97*,2.8µM*,-7%,11%,11µM*
Cc1ccc(NC(=O)C2CCN(S(=O)(=O)c3cc([N+](=O)[O-])ccc3Cl)CC2)nc1,.,-30,.,?,.,5µM*
COc1ccccc1C(=O)Nc1c(C(=O)NC(C)(C)C)oc2ccccc12,-10%,-71*,12%,0%,8%,.
COCCOC(=O)c1nccnc1C(=O)Nc1ccc(S(=O)(=O)N2CCOCC2)cc1,.,-34,.,-23%,3%,2%
O=C(NC(=S)Nc1ccc(N2CCOCC2)cc1)c1ccccc1,-10%,12,-25%,22%,16µM*,7%
Cc1c(Cl)cccc1Nc1n[nH]c(=S)s1,-9%,-66*,-4%,-3%,.,20%
O=C(NC1CCCCC1)C1CCCN(S(=O)(=O)c2ccc(F)cc2)C1 (configuration not stated),-9%,-81*,-13%,-13%,23%,7%
